Experimental data published in PubChem BioAssay (NCATS).
Records with an inconclusive call do not appear. The source made the active and inactive calls. Calls come from the whole dose curve; as a rule, active = well fitted curve in the direction sought with a large enough effect; inconclusive = small, poorly fitted or top-dose-only effect, or another doubt; inactive = no such curve, though single readings can be large; an effect the other way counts as inactive or inconclusive.

Target: Calcium and integrin-binding protein 1 (Homo sapiens) (UniProt Q99828)
Test: Primary qHTS for Identification of Calcium Integrin Binding Protein 1 (CIB1) Competitor (AID 1508620); note: potency is the fitted concentration of half-maximal effect;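 for activity change, negative = inhibition: GST tagged CIB1 binding a fluorescein labelled alphaIIb integrin peptide tracer; top concentration of the series differs between compounds; % is set by controls: 0 for no effect and ±100 for the full control effect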
Conditions: CIB1-GST / FITC-alphaIIb peptide fluorescence polarization; series mostly up to 114 µM; activity change, negative = inhibition: at the top concentration
Outline: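 CIB1-GST (1 uM final) and compound incubated 15 min at room temperature before adding FITC-alphaIIb peptide tracer (100 nM final). Competition for binding read by fluorescence polarization (ex 480, em 540) after another 15 min at room temperature.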

Chain of Calcium and integrin-binding protein 1 (Homo sapiens) (Q99828 whole entry, looked up): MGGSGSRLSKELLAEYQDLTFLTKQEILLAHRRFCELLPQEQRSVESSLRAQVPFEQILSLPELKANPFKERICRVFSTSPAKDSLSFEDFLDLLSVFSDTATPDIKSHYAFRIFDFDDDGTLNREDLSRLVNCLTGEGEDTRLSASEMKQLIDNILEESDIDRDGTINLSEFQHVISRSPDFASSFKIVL

Row | Compound | activity change, negative = inhibition | Potency
1 | Nc1nc(N)nc(NC2CC2)n1 | 2.88% (inactive) | 
2 | CN1CC[C@]23c4c5ccc(O)c4O[C@H]2[C@@H](O)CC[C@H]3[C@H]1C5 | 2.83% [at 228 µM] (inactive) | 
3 | COc1cc(CC(C)N)cc(OC)c1OC (configuration not stated) | 3.83% [at 228 µM] (inactive) | 
4 | C[C@H]1[C@@H]2Cc3ccc(O)cc3[C@@]1(C)CCN2C | -3.8% [at 573 µM] (inactive) | 
5 | COC(=O)C(Cl)C(=O)OC | -3.19% (inactive) | 
6 | CCCOC(=O)c1cncn1C(C)c1ccccc1 (configuration not stated) | 3.32% (inactive) | 
7 | CC(Cc1ccccc1)NCCn1cnc2c1c(=O)n(C)c(=O)n2C (configuration not stated) | 6.47% [at 228 µM] (inactive) | 
8 | CC(C)C[C@H](CN)CC(=O)O | -1.09% [at 57.7 µM] (inactive) | 
9 | C[C@H](N)C(=O)c1ccccc1 | 4.42% [at 228 µM] (inactive) | 
10 | Clc1cccc(SC2CCNCC2)n1 | 5.02% (inactive) | 
11 | CCCCCCCCCC(=O)O[C@H]1CC[C@H]2[C@@H]3CCC4=CC(=O)CC[C@@H]4[C@H]3CC[C@]12C | -11% (inactive) | 
12 | COc1cccc([C@@]2(O)CCCC[C@@H]2CN(C)C)c1 | 0.818% (inactive) | 
13 | CCN(CC)C(=O)[C@@H]1C=C2c3cccc4[nH]cc(c34)C[C@H]2N(C)C1 |  | 63.1 µM (active)
14 | CCC1(CC)C(=O)C=CNC1=O | 8.69% (inactive) | 
15 | c1ccc(N2CCNCC2)cc1 | 2.77% (inactive) | 
16 | [N-]=[N+]=CC(=O)OC[C@H](N)C(=O)O | -3.14% (inactive) | 

Row | Compound | activity change, negative = inhibition | Potency
17 | CCC1(c2ccccc2)C(=O)N(COC)C(=O)N(COC)C1=O | 1.57% (inactive) | 
18 | NC(=O)CS(=O)C(c1ccccc1)c1ccccc1 (configuration not stated) | 54.5% (inactive) | 
19 | CN1CCC(O)(c2ccc(F)cc2)C(C(=O)c2ccc(F)cc2)C1 (configuration not stated) | -2.18% (inactive) | 
20 | O=C1CN=C(c2ccccc2)c2cc([N+](=O)[O-])ccc2N1 | 0.521% (inactive) | 
21 | O=C1c2ccccc2C(=O)C1C(=O)C(c1ccccc1)c1ccccc1 | -7.49% (inactive) | 
22 | Nc1ccccc1C(=O)O | 2.96% (inactive) | 
23 | CNCC(=O)c1ccc(O)c(O)c1 | -22.4% (inactive) | 
24 | COC(=O)[C@@H](N)CCCN/C(N)=N/[N+](=O)[O-] | 2.47% (inactive) | 
25 | O=C(O)c1ccc(=O)[nH]c1 | 3.24% (inactive) | 
26 | CCN[C@H](C)Cc1cccc(C(F)(F)F)c1 | -2.78% [at 228 µM] (inactive) | 
27 | CC(C)=CC1C(C(=O)OCN2C(=O)C3=C(CCCC3)C2=O)C1(C)C (configuration not stated) | -3.73% (inactive) | 
28 | CCN(CC)CCc1c[nH]c2ccccc12 | 7.01% [at 384 µM] (inactive) | 
29 | CC(C)(N)Cc1ccccc1Cl | -3.04% (inactive) | 
30 | COc1cc(CCN)cc(OC)c1OC | 1.98% [at 228 µM] (inactive) | 
31 | O=C(N/N=C/c1ccc([N+](=O)[O-])o1)c1cc([N+](=O)[O-])cc([N+](=O)[O-])c1O | -16% (inactive) | 

System: not listed separately
Test: Counterscreen qHTS for small molecule stabilizers of the endoplasmic reticulum resident proteome: GLuc-NoTag assay (AID 1508627);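 note: SH-SY5Y cells given compound then 100 nM thapsigargin to empty ER calcium; 0% = thapsigargin alone and -100% = DMSO vehicle control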
Conditions: Gaussia luciferase NoTag secretion counterscreen, luminescence, thapsigargin 100 nM for final 4 h; series mostly up to 76.4 µM; activity change, negative = inhibition: at the top concentration
Outline: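 Luminescence of Gaussia luciferase secreted into the medium (coelenterazine, 0.07x final, unlysed cells) was the read-out. Human SH-SY5Y neuroblastoma cells constitutively secreting untagged GLuc received compound for 19 h, then 100 nM thapsigargin for 4 h.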

Row | Compound | activity change, negative = inhibition
32 | C[C@H]1[C@@H]2Cc3ccc(O)cc3[C@@]1(C)CCN2C | -0.69% [at 385 µM] (inactive)
33 | C[C@H](N)C(=O)c1ccccc1 | 21.2% [at 157 µM] (inactive)
34 | NNc1ccccc1 | 31.7% (inactive)

System: not listed separately
Test: Confirmatory qHTS for small molecule stabilizers of the endoplasmic reticulum resident proteome: Secreted ER Calcium Modulated Protein (SERCaMP) assay (AID 1508628); note: nearly all actives have a fitted effect of over 40% in size; note: potency is the fitted concentration of half-maximal effect; for activity change, negative = decrease: % is set by controls: 0 for no effect and ±100 for the full control effect
Conditions: SERCaMP secreted luciferase ER calcium/proteostasis reporter; series mostly up to 76.3 µM; activity change, negative = decrease: at the top concentration
Outline: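 SH-SY5Y cells stably expressing GLuc-SERCaMP, treated 16 h with compound (primary 1.53, 7.67, 38.3 uM; confirmation 11 concentrations, up to 76.6 uM), then 100 nM thapsigargin for 4 h. Secreted Gaussia luciferase in medium read by coelenterazine luminescence.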

Row | Compound | Potency | activity change, negative = decrease
35 | C[C@H]1[C@@H]2Cc3ccc(O)cc3[C@@]1(C)CCN2C | 22.4 µM (active) | 
36 | CNCC(=O)c1ccc(O)c(O)c1 |  | -18.5% (inactive)
37 | NNc1ccccc1 |  | 13.6% (inactive)
